# Hit rate of the full screen: of about 2,300 compounds, about 1,500 (65%) were called active. The rule behind the calls is not given here. So high a share suggests a set chosen from earlier hits. Some of the results follow. Results with a measured potency or affinity are listed apart.
# Assay: replicating M. tuberculosis growth inhibition, dose response, non-replicating M. tuberculosis project, H37Rv (AID 492952);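 note: Mycobacterium tuberculosis grown in culture; growth inhibition read after a week of incubation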
# Conditions: series mostly up to 50 µM
row,SMILES,outcome
1,CN1C(=O)CC(Sc2ccccc2C(=O)O)C1=O (centres undefined),inactive
2,CC(C)=CC1C(C(=O)Nc2ccc(Br)cn2)C1(C)C (centres undefined),inactive
3,C/C(=C\C(=O)c1ccc(Br)cc1)NNC(=O)c1ccccc1,inactive
4,Cn1[nH]c(-c2ccccc2)c(/C=N/O)c1=O,inactive
5,COc1ccc(C(O)CNc2ccc(C)cc2)cc1 (centres undefined),inactive
6,CCOc1ccc(NC(=O)Cn2sc3nc(C)cc(C)c3c2=O)cc1,inactive
7,CCOc1ccc(NCC(=O)c2ccc(C)cc2)cc1,inactive
8,O=C1CCC(=O)N1CNc1ccc(Oc2ccccc2)cc1,inactive
9,CCOC(=O)CCSc1n[nH]c(=S)s1,inactive
10,CC(=O)N1CCN(C(=O)CC2OC(=O)c3ccccc32)CC1 (centres undefined),inactive
11,CCn1ccc(C(=O)Nc2cccc(Cl)c2)n1,inactive
12,COc1ccc(CC(=O)OCC(=O)Nc2ccc(Br)cc2)cc1,inactive
13,O=C(COc1ccc(Br)cc1)N/N=C1/SCC(=O)N1Cc1ccco1,inactive
14,COc1ccccc1C(=O)OCC(=O)Nc1ccc(Cl)cn1,inactive
15,O=C(O)c1ccc(NCc2ccc(Br)cc2)cc1,inactive
16,O=C(COc1ccccc1)Nc1ccc(Cl)cn1,inactive
17,O=C(COC(=O)CC1CCCC1)Nc1ccc(Cl)cn1,inactive
18,Cc1ccc(OCC(=O)Nc2ccc([N+](=O)[O-])cc2)cc1,inactive
19,O=C(CCC1CCCC1)Nc1ccc(Br)cn1,inactive
20,O=C(OCC#CCSc1nnc(-c2ccncc2)o1)c1cccs1,inactive
21,OC(C#CCN1CCOCC1)c1cccs1 (centres undefined),inactive
22,O=C(NCc1cccs1)c1ccc([N+](=O)[O-])cc1,inactive
23,Nc1ccc(C(=O)N/N=C\C=C\c2ccc([N+](=O)[O-])cc2)cc1,inactive
24,CCOC(=O)c1csc(NC(=O)COc2ccc(Cl)cc2Cl)n1,inactive
25,O=C(N/N=C/c1cc(Br)ccc1O)c1ccccc1Cl,inactive
26,Cc1cc(Cl)ccc1N(CC(=O)NCc1ccccc1)S(C)(=O)=O,inactive
27,O=C(NCc1ccc(Cl)cc1)c1n[nH]c([N+](=O)[O-])c1Cl,inactive

row,SMILES,outcome
1,COC(=O)COc1ccc(S(=O)(=O)NCc2ccc3c(c2)OCO3)cc1,inactive
2,O=C1NC(Cc2c[nH]c3ccccc23)C(=O)N1CCOc1ccccc1 (centres undefined),inactive
3,c1ccc(-c2nnc(SCc3cn4ccsc4n3)o2)cc1,inactive
4,Fc1ccc(-c2nnc(CSc3nnc(-c4cccs4)o3)o2)cc1,inactive
5,CCn1cc(C(=O)NC(C)C23CC4CC(CC(C4)C2)C3)cn1 (centres undefined),inactive
6,CCOC(=O)Nc1ccc2c(c1)N(C(=O)CCCl)c1ccccc1[S@]2=O,inactive
7,CN(C)CCC(=O)N1c2ccccc2Sc2ccc(Cl)cc21,inactive
8,Cc1ccc(C)c(NC(=O)COC(=O)c2cc3ccccc3oc2=O)c1,inactive
9,O=Cc1coc2ccc3ccccc3c2c1=O,inactive
10,CCOc1ccccc1OC(=O)c1cc2ccccc2oc1=O,inactive
11,CC1(c2nnc(Cc3ccccc3)o2)CC(c2ccccc2[N+](=O)[O-])=NO1 (centres undefined),inactive
12,C/C(=N\O)c1cc(Cl)ccc1O,inactive
13,CC(C)=CCN1CCN(Cc2cn(C(C)C)c3ccccc23)CC1CCO (centres undefined),inactive
14,O=[N+]([O-])c1ccc(N2CCCCCC2)c2nonc12,inactive
15,CCOc1ccc(-c2ccc(C=O)o2)c([N+](=O)[O-])c1,inactive
16,CC(C)N1CCc2c(sc(NC(=O)CCS(=O)(=O)c3ccccc3)c2C#N)C1,inactive
17,N=C1/C(=C\c2coc3ccccc3c2=O)C(=O)N=C2SC=CN12,inactive
18,CSC1=NSC2=NC(=O)/C(=C\c3cccs3)C(=N)N12,inactive
19,c1cncc(-c2noc(CC3CCCCC3)n2)c1,inactive
20,O=C(CCSc1ccc(Cl)cc1)Nc1cccnc1,inactive
21,COc1ccc(C(=O)CC(=O)C(=O)NCCc2cccc(C)c2)cc1,inactive
22,CC[n+]1c(/C=C(\C)Nc2ccccc2)sc2ccccc21,inactive
23,Cc1nnc(C)n1/N=C/c1cc(Br)cc(Br)c1O,inactive
24,COc1cc(C2C3=C(CC(C)(C)CC3=O)OC(N)=C2[N+](=O)[O-])ccc1O (centres undefined),inactive
25,CCOC(=O)CC(NS(=O)(=O)Cc1ccccc1)c1ccc(C)cc1 (centres undefined),inactive
26,COc1ccc(NC(=O)c2nc3ccccc3s2)cc1,inactive
27,CCOc1ccc(NC(=O)c2nnn(CC(=O)Nc3ccccc3OC)c2N)cc1,inactive

row,SMILES,outcome
1,COc1cccc(NC(=O)c2ccc(C(=O)c3ccccc3)o2)c1,inactive
2,O=S(=O)(c1ccc(OCC2CO2)cc1)c1ccc(OCC2CO2)cc1 (centres undefined),inactive
3,COC(=O)COc1ccc(S(=O)(=O)N2CCN(c3ccccc3F)CC2)cc1,inactive
4,Cc1ccc(CC(=O)N2CCN(c3ccc([N+](=O)[O-])cc3)CC2)cc1,inactive
5,O=C(Nc1ccc(N2CCN(C(=O)c3ccco3)CC2)c(Cl)c1)c1cccs1,inactive
6,O=C(c1cccs1)N1CCN(c2ccc(Cl)cc2)CC1,inactive
7,O=C(NNC(=O)c1cccs1)c1ccc(Br)o1,inactive
8,Cc1ccc(-c2nnc(-c3ccccc3)o2)cc1,inactive
9,Cc1nc2ccc(OC(=O)c3ccccc3)cc2s1,inactive
10,O=C(COC(=O)CCC(=O)c1ccc(F)cc1)Nc1ccc(F)cc1F,inactive
11,O=C(NNC(=O)c1ncc(Cl)c(Cl)c1Cl)c1ccc(F)cc1,inactive
12,O=C1c2ccccc2CC1Sc1nnc(-c2ccncc2)o1 (centres undefined),inactive
13,O=C(Nc1ccc(Cl)cc1Cl)c1cccc(N2C(=O)C=CC2=O)c1,inactive
14,C/C(=N\NC(=O)c1cccc(Cl)c1)C1C(=O)c2ccccc2C1=O,inactive
15,CCOc1ccccc1NC(=O)COn1nnc2ccc(Cl)cc21,inactive
16,O=S(=O)(CCN1CCN(c2ccccn2)CC1)c1ccc(Cl)cc1Cl,inactive
17,CC(=O)c1ccc(-c2nnc(CCC(=O)N(C)Cc3cccc4cnccc34)o2)s1,inactive
18,O=C(COc1cccc2ccccc12)Nc1ccc(Cl)cc1C(=O)O,inactive
19,CCOC(=O)c1csc(COc2ccccc2Cl)n1,inactive
20,N=c1oc2ccc(Cl)cc2cc1C(=O)NC1CCCCCC1,inactive
21,O=C(Nc1nccs1)c1ccc(COc2ccc(Cl)cc2)o1,inactive
22,CCOc1cccc2cc(C(=O)NC(C)c3ccccc3)c(=N)oc12 (centres undefined),inactive
23,CCOC(=O)C(=O)Cc1nc2ccccc2s1,inactive
24,CCOC(=O)NC(=O)COC(=O)CCCSc1nc2ccccc2s1,inactive
25,CCNC(=O)NC(=O)C(C)OC(=O)CCCSc1nc2ccccc2s1 (centres undefined),inactive
